# Active and inactive are the calls of the source. Rule for the calls: active = hit-call score of the fitted dose curve at least 0.9, where 1 is the maximum; inactive = score below 0.9.
# Biological target: Nuclear respiratory factor 1 (Homo sapiens) (UniProt Q16656)
# Assay: ATG_NRF1_CIS: Attagene CIS-FACTORIAL HepG2 Assay for human Nuclear Respiratory Factor 1 (NRF1) Orphan Gene (AID 2282987)
# Details: HepG2 NRF1 cis-element reporter, Attagene multiplex; actives raise or lower the signal
# In short: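 HepG2 cells transiently transfected with multiple reporter transcription units under cis-regulatory promoter control, so endogenous transcription-factor activity is read. After 24 h compound exposure, reporter mRNA quantified by RT-PCR, fluorescent labelling, HpaI digestion and capillary electrophoresis; bidirectional fitting versus DMSO.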
# Chain of Nuclear respiratory factor 1 (Homo sapiens) (Q16656 whole entry, looked up): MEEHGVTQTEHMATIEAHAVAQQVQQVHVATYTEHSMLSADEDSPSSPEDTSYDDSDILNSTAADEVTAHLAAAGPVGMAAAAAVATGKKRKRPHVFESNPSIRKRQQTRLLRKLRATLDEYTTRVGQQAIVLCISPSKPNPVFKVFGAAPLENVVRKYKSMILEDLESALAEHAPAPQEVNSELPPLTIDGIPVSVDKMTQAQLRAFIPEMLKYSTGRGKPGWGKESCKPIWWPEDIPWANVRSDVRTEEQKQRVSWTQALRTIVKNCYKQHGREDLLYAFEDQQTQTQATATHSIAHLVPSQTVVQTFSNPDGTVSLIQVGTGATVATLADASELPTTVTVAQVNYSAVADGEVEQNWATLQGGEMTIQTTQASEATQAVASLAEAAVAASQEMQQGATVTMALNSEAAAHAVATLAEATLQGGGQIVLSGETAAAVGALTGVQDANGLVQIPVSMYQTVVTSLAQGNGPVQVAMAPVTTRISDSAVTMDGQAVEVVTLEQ
SMILES,outcome,AC50
O=[N+]([O-])c1cc(Cl)ccc1Cl,inactive,–
FC(F)(F)c1ccc(Cl)cc1,inactive,–
CC(O)C(F)(F)C(F)(F)F (configuration not stated),inactive,–
Clc1ccc(Oc2ccccc2)cc1,inactive,–
O=C(O)C(F)(F)C(F)(F)C(=O)O,inactive,–
O=S1(=O)OCC2C(CO1)C1(Cl)C(Cl)=C(Cl)C2(Cl)C1(Cl)Cl (configuration not stated),inactive,–
CNC(=O)Oc1ccc(N(C)C)c(C)c1,inactive,–
O=c1[nH]c2ccccc2c(=O)o1,inactive,–
O=NN1CCCC1,inactive,–
COC(N)=O,inactive,–
c1ccc(OP(Oc2ccccc2)Oc2ccccc2)cc1,inactive,–
CC(C)CBr,inactive,–
CCCCc1ccc(O)cc1,inactive,–
OCC(F)(F)OC(F)(F)C(F)(F)OC(F)(F)C(F)(F)OC(F)(F)F,inactive,–
NNC(N)=S,inactive,–
C/C(=N\NC(=O)Nc1cc(F)cc(F)c1)c1ncccc1C(=O)O,inactive,–
CC(O)C#N (configuration not stated),inactive,–
N#C/C=C/c1ccccc1,inactive,–
CC(=O)CCc1ccc2c(c1)OCO2,inactive,–
C=CC(=O)OCC(F)(F)C(F)F,inactive,–

SMILES,outcome,AC50
O=S(=O)(F)C(F)(F)C(F)(F)C(F)(F)C(F)(F)C(F)(F)C(F)(F)C(F)(F)C(F)(F)F,inactive,–
Oc1ccccc1Br,inactive,–
CC1=C(C(=O)Nc2ccccc2)S(=O)(=O)CCO1,inactive,–
O=S(=O)(c1ccc(O)cc1)c1ccc(O)cc1,inactive,–
Cc1ccc(C(=O)Cl)cc1,inactive,–
CCN(CC)C1CCCCC1,inactive,–
Cc1cc(C)c(C(=O)P(=O)(c2ccccc2)c2ccccc2)c(C)c1,inactive,–
CC1(C)CN=C(NN=C(/C=C/c2ccc(C(F)(F)F)cc2)/C=C/c2ccc(C(F)(F)F)cc2)NC1,–,18 µM (active)
O=C(CBr)OCc1ccccc1,inactive,–
N#Cc1ccc(O)cc1,inactive,–
CO/N=C(/C(=O)OC)c1ccccc1COc1ccccc1C,inactive,–
O=P(OCC(Br)CBr)(OCC(Br)CBr)OCC(Br)CBr (configuration not stated),–,18.6 µM (active)
Oc1ccc(I)cc1,inactive,–
CCCCN(CC)C(=O)SCCC,inactive,–
Cn1[nH]nnc1=S,inactive,–
CC(=O)c1ccc(-c2ccccc2)cc1,inactive,–
C=C(C)C(=O)OCC1CO1 (configuration not stated),inactive,–
CCCCCCCc1ccc(O)cc1,inactive,–
COC(=O)C(F)(F)C(F)(F)OC(F)(C(F)(F)F)C(F)(F)OC(F)=C(F)F (configuration not stated),inactive,–

# Tested on: not listed separately
# Assay: ATG_NFI_CIS: Attagene CIS-FACTORIAL HepG2 Assay for human Nuclear Factor I (NFI) (AID 2282989)
# Details: HepG2 cis-regulatory reporter, NFI response element transcription; actives raise or lower the signal
# In short: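 Reporter transcripts were measured by RT-PCR with fluorescent primer extension and capillary electrophoresis 24 h post-treatment. HepG2 cells carried transiently transfected cis-regulated reporter constructs reporting endogenous factor activity; gain or loss fitted against DMSO baseline.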
SMILES,outcome,AC50
O=[N+]([O-])c1cc(Cl)ccc1Cl,inactive,–
FC(F)(F)c1ccc(Cl)cc1,inactive,–
CC(O)C(F)(F)C(F)(F)F (configuration not stated),inactive,–
Clc1ccc(Oc2ccccc2)cc1,inactive,–
O=C(O)C(F)(F)C(F)(F)C(=O)O,inactive,–
O=S1(=O)OCC2C(CO1)C1(Cl)C(Cl)=C(Cl)C2(Cl)C1(Cl)Cl (configuration not stated),–,178 µM (active)
CNC(=O)Oc1ccc(N(C)C)c(C)c1,inactive,–
O=c1[nH]c2ccccc2c(=O)o1,inactive,–
O=NN1CCCC1,inactive,–
COC(N)=O,inactive,–
c1ccc(OP(Oc2ccccc2)Oc2ccccc2)cc1,inactive,–
CC(C)CBr,inactive,–
CCCCc1ccc(O)cc1,inactive,–
OCC(F)(F)OC(F)(F)C(F)(F)OC(F)(F)C(F)(F)OC(F)(F)F,inactive,–
NNC(N)=S,inactive,–
C/C(=N\NC(=O)Nc1cc(F)cc(F)c1)c1ncccc1C(=O)O,inactive,–
CC(O)C#N (configuration not stated),inactive,–
N#C/C=C/c1ccccc1,inactive,–
CC(=O)CCc1ccc2c(c1)OCO2,inactive,–
C=CC(=O)OCC(F)(F)C(F)F,inactive,–

SMILES,outcome,AC50
O=S(=O)(F)C(F)(F)C(F)(F)C(F)(F)C(F)(F)C(F)(F)C(F)(F)C(F)(F)C(F)(F)F,inactive,–
Oc1ccccc1Br,inactive,–
CC1=C(C(=O)Nc2ccccc2)S(=O)(=O)CCO1,inactive,–
O=S(=O)(c1ccc(O)cc1)c1ccc(O)cc1,inactive,–
Cc1ccc(C(=O)Cl)cc1,inactive,–
CCN(CC)C1CCCCC1,inactive,–
Cc1cc(C)c(C(=O)P(=O)(c2ccccc2)c2ccccc2)c(C)c1,–,55.2 µM (active)
CC1(C)CN=C(NN=C(/C=C/c2ccc(C(F)(F)F)cc2)/C=C/c2ccc(C(F)(F)F)cc2)NC1,–,15.4 µM (active)
O=C(CBr)OCc1ccccc1,inactive,–
N#Cc1ccc(O)cc1,inactive,–
CO/N=C(/C(=O)OC)c1ccccc1COc1ccccc1C,inactive,–
O=P(OCC(Br)CBr)(OCC(Br)CBr)OCC(Br)CBr (configuration not stated),inactive,–
Oc1ccc(I)cc1,inactive,–
CCCCN(CC)C(=O)SCCC,inactive,–
Cn1[nH]nnc1=S,inactive,–
CC(=O)c1ccc(-c2ccccc2)cc1,inactive,–
C=C(C)C(=O)OCC1CO1 (configuration not stated),inactive,–
CCCCCCCc1ccc(O)cc1,inactive,–
COC(=O)C(F)(F)C(F)(F)OC(F)(C(F)(F)F)C(F)(F)OC(F)=C(F)F (configuration not stated),inactive,–

# Biological target: Myc proto-oncogene protein (Homo sapiens) (UniProt P01106)
# Assay: ATG_Myc_CIS: Attagene CIS-FACTORIAL HepG2 Assay for human Myelocytomatosis (Myc) Proto-Oncogene Transcription Factor (AID 2282990)
# Details: HepG2, Attagene cis-reporter transcription factor activity; actives raise or lower the signal
# In short: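 Fluorescence intensity of reporter-specific cDNA fragments, separated by capillary electrophoresis, gives the signal. Transfected HepG2 cells carrying cis-promoter reporter constructs are incubated with compound for 24 h; DMSO serves as baseline.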
# Chain of Myc proto-oncogene protein (Homo sapiens) (P01106 whole entry, looked up): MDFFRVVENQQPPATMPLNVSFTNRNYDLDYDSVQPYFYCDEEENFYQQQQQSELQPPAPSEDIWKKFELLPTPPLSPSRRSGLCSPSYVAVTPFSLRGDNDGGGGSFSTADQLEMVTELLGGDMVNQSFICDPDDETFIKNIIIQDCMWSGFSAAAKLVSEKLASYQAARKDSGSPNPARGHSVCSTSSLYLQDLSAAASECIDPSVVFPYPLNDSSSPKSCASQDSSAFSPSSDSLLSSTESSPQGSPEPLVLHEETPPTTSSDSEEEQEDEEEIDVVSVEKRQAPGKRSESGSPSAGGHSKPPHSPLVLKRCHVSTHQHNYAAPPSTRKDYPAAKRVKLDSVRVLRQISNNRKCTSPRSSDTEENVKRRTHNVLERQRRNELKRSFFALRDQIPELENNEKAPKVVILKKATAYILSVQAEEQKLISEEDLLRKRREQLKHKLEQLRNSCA
SMILES,outcome,AC50
O=[N+]([O-])c1cc(Cl)ccc1Cl,inactive,–
FC(F)(F)c1ccc(Cl)cc1,inactive,–
CC(O)C(F)(F)C(F)(F)F (configuration not stated),inactive,–
Clc1ccc(Oc2ccccc2)cc1,inactive,–
O=C(O)C(F)(F)C(F)(F)C(=O)O,inactive,–
O=S1(=O)OCC2C(CO1)C1(Cl)C(Cl)=C(Cl)C2(Cl)C1(Cl)Cl (configuration not stated),–,172 µM (active)
CNC(=O)Oc1ccc(N(C)C)c(C)c1,inactive,–
O=c1[nH]c2ccccc2c(=O)o1,inactive,–
O=NN1CCCC1,inactive,–
COC(N)=O,inactive,–
c1ccc(OP(Oc2ccccc2)Oc2ccccc2)cc1,inactive,–
CC(C)CBr,inactive,–
CCCCc1ccc(O)cc1,inactive,–
OCC(F)(F)OC(F)(F)C(F)(F)OC(F)(F)C(F)(F)OC(F)(F)F,inactive,–
NNC(N)=S,inactive,–
C/C(=N\NC(=O)Nc1cc(F)cc(F)c1)c1ncccc1C(=O)O,inactive,–
CC(O)C#N (configuration not stated),inactive,–
N#C/C=C/c1ccccc1,inactive,–
CC(=O)CCc1ccc2c(c1)OCO2,inactive,–
C=CC(=O)OCC(F)(F)C(F)F,inactive,–

SMILES,outcome,AC50
O=S(=O)(F)C(F)(F)C(F)(F)C(F)(F)C(F)(F)C(F)(F)C(F)(F)C(F)(F)C(F)(F)F,inactive,–
Oc1ccccc1Br,inactive,–
CC1=C(C(=O)Nc2ccccc2)S(=O)(=O)CCO1,inactive,–
O=S(=O)(c1ccc(O)cc1)c1ccc(O)cc1,inactive,–
Cc1ccc(C(=O)Cl)cc1,inactive,–
CCN(CC)C1CCCCC1,inactive,–
Cc1cc(C)c(C(=O)P(=O)(c2ccccc2)c2ccccc2)c(C)c1,–,49.1 µM (active)
CC1(C)CN=C(NN=C(/C=C/c2ccc(C(F)(F)F)cc2)/C=C/c2ccc(C(F)(F)F)cc2)NC1,inactive,–
O=C(CBr)OCc1ccccc1,inactive,–
N#Cc1ccc(O)cc1,inactive,–
CO/N=C(/C(=O)OC)c1ccccc1COc1ccccc1C,inactive,–
O=P(OCC(Br)CBr)(OCC(Br)CBr)OCC(Br)CBr (configuration not stated),inactive,–
Oc1ccc(I)cc1,inactive,–
CCCCN(CC)C(=O)SCCC,inactive,–
Cn1[nH]nnc1=S,inactive,–
CC(=O)c1ccc(-c2ccccc2)cc1,inactive,–
C=C(C)C(=O)OCC1CO1 (configuration not stated),inactive,–
CCCCCCCc1ccc(O)cc1,inactive,–
COC(=O)C(F)(F)C(F)(F)OC(F)(C(F)(F)F)C(F)(F)OC(F)=C(F)F (configuration not stated),inactive,–
